Activity calls are given as the source filed them.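 The calls were made as follows: active = high combined rank on largest and smallest cell-count-weighted shift across three tests, rank score above 45, floors 50 and 25 (some results past the limit were not filed as active); inactive = the rest.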
Experiment: activators of LNCaP cell differentiation, retest, confirmation, side scatter shift, flow cytometry (AID 1069);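 also: LNCaP human prostate cancer cells in low-serum medium with charcoal-stripped FBS; percent of cells with raised granularity gated so DMSO controls show 10%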
Details: 4 d, stronger effect = higher value

| Structure (SMILES) | side scatter shift (at 100 µM) | side scatter shift (side scatter shift, at 10 µM) |
| --- | --- | --- |
| COc1ccc2nc(NC(=O)C(NS(=O)(=O)c3cccs3)C(C)C)sc2c1 (stereo unspecified) | 35.8% (inactive) | 3.1% |
| CCC(CC)C(=O)Nc1cccc(C(=O)NCc2ccco2)c1 | 14.1% (inactive) | 6% |
| C=CCn1c(=N)n(CC(O)COc2ccccc2OC)c2ccccc21 (stereo unspecified) | 13.8% (inactive) | 2.35% |
| CCOc1ccc(OCC)c(NC(=O)C2CCCN(S(=O)(=O)c3c(C)noc3C)C2)c1 (stereo unspecified) | 19.8% (inactive) | 2.05% |
| Cc1ccc(NC(=O)N2CCCN(Cc3ccc(F)cc3)C2)cc1C | 15.4% (inactive) | 28.2% |
| c1ccc(CSc2nnc(-c3cccs3)n2Cc2ccco2)cc1 | 20% (inactive) | 6.7% |
| Cc1oc(-c2ccc(Cl)cc2)nc1CN1CCC(C(=O)N2CCc3ccccc3C2)CC1 | 44.4% (inactive) | 17% |
| O=C(NC1CCCC1)C1CCN(S(=O)(=O)c2cccc3cccnc23)CC1 | 15.9% (inactive) | 1.65% |
| COC(=O)c1ccc2c(=O)n(Cc3ccco3)c(SCC(=O)Nc3ccc(C)c(Cl)c3)nc2c1 | 21% (inactive) | 10.6% |
| COc1ccc(NC(=O)NCCCN2CCN(c3cc(C)ccc3C)CC2)cc1 | 0% (inactive) | 7.1% |
| COc1ccc(-c2oc3ncn(CCN4CCOCC4)c(=N)c3c2-c2ccc(OC)cc2)cc1 | 42.3% (inactive) | 19.7% |
| CCc1ccc(-c2nc(CN3CCC(C(=O)NCCN(CC)c4ccccc4)CC3)c(C)o2)cc1 | 50% (inactive) | 24.1% |
| COc1ccc(-c2nc(CN3CCC(C(=O)N4CCc5ccccc54)CC3)c(C)o2)cc1OC | 12.5% (inactive) | 2.7% |

Reference: PubChem BioAssay AID1069 (NMMLSC, 2008)
